Reference: PubChem BioAssay AID743318 (Broad Institute, 2014)
Entries with a potency or affinity are not part of this list. Activity calls are given as the source filed them.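 Rule for the calls: active = cytotoxic signal drop whose half-maximal concentration is at most twice the top valid dose; inconclusive = flat drop between 30% and 70%, or poor fit; inactive = the rest.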

Assay: A549 cell cytotoxicity, dose response, cytotoxicity control, plate reader, dry powder, set 7 (AID 743318)
Conditions: A549 viability, CellTiter-Glo ATP luminescence, 72 h; series mostly up to 26 µM; activity change, negative = cytotoxic: at the top concentration

SMILES | activity change, negative = cytotoxic | outcome
COc1ccccc1OCCn1c(=S)[nH]c2ccccc21 | 16.9% (inactive) | 
Cc1ccc(C(C)C)c(OCCn2c(=S)[nH]c3cccc(Cl)c32)c1 | -5.23% (inactive) | 
Fc1ccc2[nH]c(=S)n(CCOc3ccccc3)c2c1 | 2.92% (inactive) | 
S=c1[nH]c2cccc(Cl)c2n1CCOc1ccccc1 |  | inactive
Cc1ccc(C(C)C)c(OCCn2c(=S)[nH]c3c(F)cccc32)c1 | 10.1% (inactive) | 
S=c1[nH]c2ccccc2n1CCOc1ccc(Cl)cc1 | -23.8% (inactive) | 
COc1ccc(OCCn2c(=S)[nH]c3ccccc32)cc1 | -10.1% (inactive) | 
Fc1ccccc1OCCn1c(=S)[nH]c2ccccc21 | 21.2% (inactive) | 
CC(C)c1ccc(OCCn2c(=S)[nH]c3ccccc32)cc1 | 10.2% (inactive) | 
Cc1ccc(C(C)C)c(OCCn2c(=S)[nH]c3ccccc32)c1 |  | inactive
Cc1cccc(OCCn2c(=S)[nH]c3ccccc32)c1C | 20.7% (inactive) | 
Cc1ccc(C(C)C)c(OCCn2c(=S)[nH]c3cccc(C)c32)c1 | -17.9% (inactive) | 
CC(C)(C)c1ccccc1OCCn1c(=S)[nH]c2ccccc21 | -20.2% (inactive) | 
CC(C)c1ccccc1NCCn1c(=S)[nH]c2ccccc21 | 24.5% (inactive) | 
Cc1ccc(OCCn2c(SCCO)nc3ccccc32)c(C(C)C)c1 | -1.13% (inactive) | 
Cc1cccc(OCCn2c(=S)[nH]c3cc(F)ccc32)c1 |  | inactive
Cc1cccc(OCCn2c(=S)[nH]c3ccc(C(F)(F)F)cc32)c1 | -24.1% (inactive) | 
S=c1[nH]c2cc(Cl)ccc2n1CCOc1ccccc1 | -5.83% (inactive) | 
Cc1ccc(C(C)C)c(OCCn2c(CO)nc3ccccc32)c1 | 22.9% (inactive) | 
Fc1cccc2c1[nH]c(=S)n2CCOc1ccccc1 |  | inactive
